test system: Acinetobacter baumannii; experiment: Antibacterial activity against Acinetobacter baumannii ATCC 19606 (CO-ADD:GN_034); MIC in CAMBH media using NBS plates, by Resazurin F(560/590); assay type: functional; details: Concentration 20 uM, ASSAY_TEST Inhibition of Bacterial Growth, detection method Resazurin, Fluorescence (ex560/em590), MEDIA CAMHB, plate type 384well, CORNING #3640, time 18 hr

| SMILES | Inhibition [%] |
| --- | --- |
| CC(=O)OCCN1c2ccccc2Sc2cnccc21 | -1.85 |
| CCC/C(C)=C/c1ccc(CC)cn1 | -4.3 |
| OCc1nnn(-c2ccccc2)c1CO | -9.88 |
| Clc1ccc(-c2c(C3=NCCCN3)nnn2-c2ccc(Cl)cc2)cc1 | -3.66 |
| COc1ccc(C2OC3=Nc4cc(C)c(C)cc4NC3=C2O)cc1 (stereo not drawn) | 6.66 |
| CCOC(=O)C(C#N)C(=N)C1C(=O)OC2CCCCC21 (stereo not drawn) | -19.8 |
| CC(=O)Nc1ccc(S(=O)(=O)N=S(C)C)cc1 | 5.41 |
| CCCCSc1cc(O)nc(N)n1 | -7.06 |
| O=C(Nc1ccc(F)cc1)OCCOc1ccc([N+](=O)[O-])cc1 | 5.22 |
| COc1cc2oc3cc(C)oc(=O)c3c2cc1OC | 0.41 |
| CCOC(=O)/C(C#N)=C/c1cccc(C)c1 | 11.54 |
| CCNC(=O)Oc1cccnc1O | -10.2 |
| Brc1ccc(/N=N/c2ccc3ccccc3n2)cc1 | 4.06 |
| OCc1cc(O)c(CO)nn1 | -1.67 |
| C=C(C)CN1C(=O)C(C)S/C1=N/N=C1/SCC(=O)N1C (stereo not drawn) | 8.16 |
| CC(=O)CC[N+](C)(C)C.[I-] | -9.05 |
| CS(=O)(=O)O.OC(c1cc(C(F)(F)F)nc2c(Cl)cc(Cl)cc12)C1CCCCN1 (stereo not drawn) | 6.66 |
| OCCCCc1nccc2c1[nH]c1ccccc12 | -7.04 |
| c1ccc(-c2nnc(-c3ccccn3)s2)nc1 | -18.69 |
| O=c1oc2c(cc1O)oc(=O)c1cc(O)c(O)c(O)c12 | 17.2 |

| SMILES | Inhibition [%] |
| --- | --- |
| COc1ccc(C(=O)O)nc1C | -9.48 |
| CC1=CN2C(c3cccc([N+](=O)[O-])c3)=NON(c3ccc(C)cn3)C2C=C1 (stereo not drawn) | -11.84 |
| CN(C)c1ccc(/C=C(\C#N)C(=O)c2ccccc2)cc1 | -12.37 |
| Cc1cc2nc(-c3ccccn3)c(-c3ccccn3)nc2cc1C | 3.74 |
| CC1(C)CC(Nc2ccc(Nc3ccccc3)cc2)CC(C)(C)N1 | 9.93 |
| Cc1cccc(C)c1NC(=O)NCc1ccco1 | 7.13 |
| O=C1NCN(CCO)CN1 | -3.91 |
| O=C(O)C(c1ccccc1)C1(O)CCCCC1 (stereo not drawn) | -11.34 |
| CC(=O)OC1CCC2(C)C(=CCC3C2CCC2(C)C3CC3OC4(CCC(C)CN4)C(C)C32)C1 (stereo not drawn) | -6.15 |
| O=C1CCCC1C(=O)Nc1ccc2ccccc2c1 (stereo not drawn) | 10.21 |
| CCOP(=O)(OCC)/C(C#N)=C/c1ccc([N+](=O)[O-])cc1 | 12.51 |
| Cc1nc(S)nc(O)c1CCC1OCCO1 | -2.91 |
| C=C(C)C(=O)Nc1ccc(NC(C)C)cc1 | 5.36 |
| COC1OC(CO)C(N=C(C)C)C1O (stereo not drawn) | -14 |
| Cc1ccc(Nc2ccc(N)cc2S(=O)(=O)O)cc1 | 8.99 |
| Cc1ccc(C)c(C(=O)CCC(=O)O)c1 | 8.73 |
| CCNc1ccccc1C(=O)O | -10.34 |
| O=C1COc2cccnc2N1 | -14.05 |
| O=C1c2ccccc2C2=C3C(O)=NN=C3CCN12 | 14.87 |

test system: Escherichia coli; experiment: Antibacterial activity against Escherichia coli ATCC 25922 (CO-ADD:GN_001); MIC in CAMBH media using NBS plates, by Resazurin F(560/590); assay type: functional; details: Concentration 20 uM, ASSAY_TEST Inhibition of Bacterial Growth, detection method Resazurin, Fluorescence (ex560/em590), MEDIA CAMHB, plate type 384well, CORNING #3640, time 18 hr

| SMILES | Inhibition [%] |
| --- | --- |
| CC(=O)OCCN1c2ccccc2Sc2cnccc21 | -8.04 |
| CCC/C(C)=C/c1ccc(CC)cn1 | -16.08 |
| OCc1nnn(-c2ccccc2)c1CO | 7.14 |
| Clc1ccc(-c2c(C3=NCCCN3)nnn2-c2ccc(Cl)cc2)cc1 | 11.37 |
| COc1ccc(C2OC3=Nc4cc(C)c(C)cc4NC3=C2O)cc1 (stereo not drawn) | 1.83 |
| CCOC(=O)C(C#N)C(=N)C1C(=O)OC2CCCCC21 (stereo not drawn) | 15.65 |
| CC(=O)Nc1ccc(S(=O)(=O)N=S(C)C)cc1 | 5.54 |
| CCCCSc1cc(O)nc(N)n1 | 16.01 |
| O=C(Nc1ccc(F)cc1)OCCOc1ccc([N+](=O)[O-])cc1 | -7.06 |
| COc1cc2oc3cc(C)oc(=O)c3c2cc1OC | 8.42 |
| CCOC(=O)/C(C#N)=C/c1cccc(C)c1 | 20.45 |
| CCNC(=O)Oc1cccnc1O | 11.39 |
| Brc1ccc(/N=N/c2ccc3ccccc3n2)cc1 | -16.68 |
| OCc1cc(O)c(CO)nn1 | -7.33 |
| C=C(C)CN1C(=O)C(C)S/C1=N/N=C1/SCC(=O)N1C (stereo not drawn) | 1.61 |
| CC(=O)CC[N+](C)(C)C.[I-] | 1.86 |
| CS(=O)(=O)O.OC(c1cc(C(F)(F)F)nc2c(Cl)cc(Cl)cc12)C1CCCCN1 (stereo not drawn) | 19.86 |
| OCCCCc1nccc2c1[nH]c1ccccc12 | -1.94 |
| c1ccc(-c2nnc(-c3ccccn3)s2)nc1 | 9.86 |
| O=c1oc2c(cc1O)oc(=O)c1cc(O)c(O)c(O)c12 | 5.53 |

| SMILES | Inhibition [%] |
| --- | --- |
| COc1ccc(C(=O)O)nc1C | 11.67 |
| CC1=CN2C(c3cccc([N+](=O)[O-])c3)=NON(c3ccc(C)cn3)C2C=C1 (stereo not drawn) | 19.37 |
| CN(C)c1ccc(/C=C(\C#N)C(=O)c2ccccc2)cc1 | 8.74 |
| Cc1cc2nc(-c3ccccn3)c(-c3ccccn3)nc2cc1C | 8.69 |
| CC1(C)CC(Nc2ccc(Nc3ccccc3)cc2)CC(C)(C)N1 | -3.22 |
| Cc1cccc(C)c1NC(=O)NCc1ccco1 | 6.33 |
| O=C1NCN(CCO)CN1 | 8.55 |
| O=C(O)C(c1ccccc1)C1(O)CCCCC1 (stereo not drawn) | 11.15 |
| CC(=O)OC1CCC2(C)C(=CCC3C2CCC2(C)C3CC3OC4(CCC(C)CN4)C(C)C32)C1 (stereo not drawn) | 18.44 |
| O=C1CCCC1C(=O)Nc1ccc2ccccc2c1 (stereo not drawn) | -4.09 |
| CCOP(=O)(OCC)/C(C#N)=C/c1ccc([N+](=O)[O-])cc1 | 3.05 |
| Cc1nc(S)nc(O)c1CCC1OCCO1 | 10.14 |
| C=C(C)C(=O)Nc1ccc(NC(C)C)cc1 | 6.32 |
| COC1OC(CO)C(N=C(C)C)C1O (stereo not drawn) | 0.14 |
| Cc1ccc(Nc2ccc(N)cc2S(=O)(=O)O)cc1 | -1.31 |
| Cc1ccc(C)c(C(=O)CCC(=O)O)c1 | 0.68 |
| CCNc1ccccc1C(=O)O | 13.74 |
| O=C1COc2cccnc2N1 | 0.48 |
| O=C1c2ccccc2C2=C3C(O)=NN=C3CCN12 | 4.79 |
